Test results published in ChEMBL document CHEMBL3988442, “University of Dundee, Small-Polar-MMV Screening Library” (2021).
Among all 48,000 compounds or so, about 13,000 (27%) showed an effect of 50% or more. The list shows a part of the results.

test system: Wolbachia pipientis; experiment: Anti-Wolbachia Cell-Based Screen; assay type: functional; parameters: scale not given: in the data most compounds retested in dose-response had high values; settings: 5 µM

Row | Structure (SMILES) | Percent Effect [%]
1 | O=C(NCCc1ccccn1)[C@@H]1CC[C@@H]2[C@@H](CCN2Cc2ccoc2)O1.O=C(O)C(F)(F)F.O=C(O)C(F)(F)F | 100.1
2 | O=C(O)C(F)(F)F.O=C(O)C(F)(F)F.O=C(O)C(F)(F)F.c1cnc(NCc2noc3c2CN(CCN2CCCC2)CC3)nc1 | -9.81
3 | Cn1cc(-c2ncc3c(c2C(=O)O)CCN(Cc2ccccn2)C3)cn1.O=C(O)C(F)(F)F.O=C(O)C(F)(F)F | 106.1
4 | CCc1nnc2n1CCN(CCC(=O)Nc1cc(C)on1)C2 | -8.821
5 | O=C(NCCc1ccccc1)C1CCN(C(=O)Cn2cncn2)C1 (configuration not stated) | 175.5
6 | COc1ccccc1C(NC(=O)NC1CC1)c1noc(C)n1 (configuration not stated) | -18.96
7 | O=C(CC1CSc2nccc(=O)n21)NCc1cc(-c2ccco2)on1 (configuration not stated) | -4.448
8 | COc1cc(NC2CCCN(c3ncccn3)C2)cc(OC)c1 (configuration not stated) | 107.2
9 | CC(C)CCN1N=C(C(=O)N2CCCCCC2)S(=O)(=O)c2ccccc21 | 20.76
10 | O=C1CCCN1Cc1nc(-c2ccsc2)no1 | -0.6709
11 | O=C(CCn1cncn1)NCC1CCCC1 | 2.005
12 | CCn1nc(C(=O)N2CCCC2c2noc(C)n2)ccc1=O (configuration not stated) | 2.469
13 | Cn1c(Cn2ccnc2)nnc1C1CCN(Cc2cccnc2N)CC1 | -5.827
14 | Cc1ccc(CN2CC[C@H]3OCC[C@@]3(C(=O)N3CCCO3)C2)o1.O=C(O)C(F)(F)F | 102.1
15 | CCc1ccc(C(=O)N2CCCn3nnc(Cn4cccn4)c3C2)cc1 | 1.938
16 | CCCc1cc(C(=O)N2C[C@H]3CC=C(C)C[C@H]3C2)ccn1 | -1.263
17 | Cc1ccsc1C(=O)NCCCn1nc2ccccn2c1=O | -12.31
18 | CCCc1nnsc1C(=O)NCC1CCN(c2ncccn2)CC1 | 3.898
19 | CN1CCCN(C(=O)NCCNc2ncccc2C#N)CC1 | -11.99
20 | O=C(c1cccnc1Oc1ccc(Cl)cc1)N1CC[C@@H](O)C1 | 158.3
21 | Cc1cccc(CN2CCOC3(CCCN(CC(=O)N(C)C)C3)C2)n1.O=C(O)C(F)(F)F.O=C(O)C(F)(F)F (configuration not stated) | 7.418

Row | Structure (SMILES) | Percent Effect [%]
22 | CCC(C(=O)NCc1ccn(-c2ccc(F)cc2)n1)N1CCCC1=O (configuration not stated) | 13.5
23 | Nc1ncc(-c2ccc(NC(=O)[C@@H]3CCCCN3)cc2)cn1 | 109.3
24 | c1ccc(OCc2noc(CN3CCC(N4CCSCC4)CC3)n2)cc1 | -5.795
25 | CCS(=O)(=O)c1ncc(CN2CCCC2)n1CCc1ccccc1 | 1.853
26 | COc1cccc(S(=O)(=O)N2CCCc3c(OC)nn(C)c3C2)c1 | -0.459
27 | Cc1ccsc1-c1nnc(C2CCN(Cc3ccc(F)cc3)CC2)o1 | -8.577
28 | CCc1csc(C2CCCN(C(=O)c3cnc[nH]3)C2)n1 (configuration not stated) | 106.6
29 | Cc1csc(C2CCCN(C(=O)c3ccc(=O)n(C)n3)C2)n1 (configuration not stated) | 3.739
30 | CCc1nc(CC(=O)N2CCn3c(nnc3C(C)C)C2)cs1 | 3.887
31 | NC(=O)CN1CCC(C(=O)NCCn2cc(Cl)cn2)CC1 | 2.042
32 | O=C(c1nnn(-c2ccccc2Cl)c1-c1ccccn1)N1CCSCC1 | 5.989
33 | Cc1nn(C)c(C)c1C(=O)N1CCN(c2ccncc2Cl)CC1 | 86.38
34 | Cc1c[nH]nc1C1CN(c2ncccn2)CCO1 (configuration not stated) | 139.2
35 | CS(=O)(=O)CCCOc1cccc(-n2cccn2)c1 | -22.07
36 | Cn1ccc(C(=O)NC2CCN(c3ncccn3)CC2)cc1=O | 3.49
37 | CO[C@@H]1CCN(Cc2c(C)noc2C)[C@@H]2CN(Cc3ccco3)C[C@@H]21.O=C(O)C(F)(F)F.O=C(O)C(F)(F)F | 102.8
38 | O=C(O)C(F)(F)F.O=S(=O)(C1CC1)N1CC[C@@H]2[C@@H]1CCN2Cc1cccs1 | 10.91
39 | COCc1ccccc1CNCc1c(C)nn(C)c1N(C)C | 5.243
40 | CC(=O)N1CCN(c2cc(CCN)nc(C3CC3)n2)CC1.Cl | 89.11
41 | Cc1ccccc1C(=O)NCCC(=O)NS(=O)(=O)c1cccnc1 | -14.99
42 | CCc1cc(CNC(=O)NCc2ccc(N3CCCCC3)cc2)on1 | -23.7

Row | Structure (SMILES) | Percent Effect [%]
43 | c1csc(-c2noc(CCCNC3CCc4ncnn4C3)n2)c1 (configuration not stated) | 7.784
44 | Nc1cc(C(=O)NCC2CCN(CCc3ccccc3)C2)ccn1 (configuration not stated) | -3.918
45 | CCCNC(=O)C[S+]([O-])Cc1csc(C2CCCCC2)n1 (configuration not stated) | 9.015
46 | COc1ccc(OCc2nc(C(=O)N3C[C@H](O)[C@@H](N(C)C)C3)co2)cc1 | -35.76
47 | O=C(O)c1ccccc1-c1c(-c2ccccc2)ncn1C[C@H]1CCCN1 | -12.22
48 | CS(=O)(=O)NC1CCCN(C(=O)Nc2cccnc2N2CCCC2)C1 (configuration not stated) | 111.1
49 | O=C(COc1cc(Cl)cc(Cl)c1)NCc1nncn1C1CC1 | 2.768
50 | CCOc1ccc(CC(CNC(=O)c2ccoc2)C(N)=O)cc1 (configuration not stated) | 0.9555
51 | COc1cc(-c2n[nH]c(CO)n2)cc(OC)c1OC | 101.2
52 | O=C(CSc1nc2c(cnn2CCO)c(=O)[nH]1)NC1CCCCC1 | 119.1
53 | COCCSCC(=O)NC1(c2cccc(Br)c2)CC1 | -2.226
54 | O=C(NCCN1CCOCC1)Nc1cnc2cc(Cl)ccc2c1O | 96.85
55 | CCCc1noc(CCC(=O)N2CCCC2c2noc(C3CC3)n2)n1 (configuration not stated) | -5.991
56 | O=C(NCc1cccc(N2CC=CC2)c1)NC1CC1 | 1.832
57 | O=C1NCCCC1NC(=O)C1(c2cccc(Cl)c2)CCC1 (configuration not stated) | -14.19
58 | Cn1c(NCCN2CCCCCC2)c(C#N)c(=O)n(C)c1=O | 6.229
59 | Cc1cc(CN(C)C(=O)c2ccc(C(F)(F)F)nc2)no1 | 4.429
60 | Cc1cc(CN2CCN(C(=O)CCc3cccc(F)c3F)CC2)on1 | -11.44
61 | Cc1ccc(Cn2ccc(NS(C)(=O)=O)n2)cc1 | -11.54
62 | O=C(C1CCOCC1)N1CC[C@H]2[C@H]1CCN2c1nncs1.O=C(O)C(F)(F)F | 9.105
